Compound activity from PubChem BioAssay.
D3 ag: D3 dopamine receptor (human) agonism; P35462; max activation, %; D3R DiscoveRx beta-arrestin cells, luminescence, 90 min; actives 0.58% (n = 410,000); in the data active means max activation above about 30%
Target sequence (P35462 whole entry, looked up): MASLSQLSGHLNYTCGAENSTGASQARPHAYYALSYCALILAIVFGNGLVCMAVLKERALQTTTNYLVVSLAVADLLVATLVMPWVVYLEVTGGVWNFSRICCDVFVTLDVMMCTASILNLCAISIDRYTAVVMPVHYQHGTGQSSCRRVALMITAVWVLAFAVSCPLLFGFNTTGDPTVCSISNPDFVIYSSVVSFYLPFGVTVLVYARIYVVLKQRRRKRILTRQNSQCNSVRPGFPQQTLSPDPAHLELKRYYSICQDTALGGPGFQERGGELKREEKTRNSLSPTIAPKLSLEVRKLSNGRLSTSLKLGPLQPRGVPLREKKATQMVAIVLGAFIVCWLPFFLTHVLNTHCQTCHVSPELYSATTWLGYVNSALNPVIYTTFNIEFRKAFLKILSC
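Cells at 1500/well, incubated overnight, then treated with pinned compounds (dopamine as control) for 90 min at 37 degrees C. DiscoveRx reagent added for 30 - 60 minutes at room temperature; luminescence read.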
a7 integrin act: activates integrin-mediated alleviation for muscular dystrophy; alpha7betagal myoblasts, beta-gal FDG fluorescence, 48 h; actives 0.064% (n = 350,000); Potency, µM (highest dose often 38.3 µM), most hits filed as activators; active means well fitted activation curve with a large enough effect; inconclusive means small, poorly fitted or top-dose-only effect; inactive means no such curve, though single readings can be large or run the other way; further: nearly all actives have a fitted effect of over 60% in size
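Alpha7betagal+/- myoblasts (passage 13) were plated 16-24 hr, then exposed to compounds (1:260 dilution of DMSO stock) for 48 hours at 37C. After MPER lysis, β-galactosidase reporter activity was read as FDG fluorescence (ex 480/em 540) after 30 minutes.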
DRD3 antagonist: antagonists of human D3 dopamine receptor; P35462; D3R cells, DiscoveRx beta-arrestin luminescence, antagonist mode; stronger effect = lower value; max response, negative = inhibition, %; actives 2.5% (n = 360,000); AID 652054; in the data active means max response below about -50%; inconclusive means no clear call, values can overlap the other calls
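Cells plated overnight at 1500 cells/well, then exposed to library compounds with dopamine controls for 90 minutes at 37 degrees C. DiscoveRx reagent added for 30–60 minutes at room temperature; luminescence read, quantitative HTS format.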
Numbers stand for hits; 0 = inactive; ? = inconclusive; - = no result shown; [ ] = dose if it differs, or a comment. Only some compounds are listed: those with a hit (about 2.9% of all), similar ones and a draw of the others.

SMILES	D3 ag	a7 integrin act	DRD3 antagonist
O=C(c1ccco1)c1nc2c(n1O)CCCCC2	0	0	0
Cc1ccc(S(=O)(=O)N2CCCc3cc(NS(=O)(=O)c4ccc(F)c(C)c4)ccc32)cc1	0	-	-
COc1cc(CNc2ccccc2SC)ccc1O	0	0	0
C=CCNC(=S)Nc1cccc(NC(=S)NCC=C)c1	0	0	0
COc1ccc(C(=O)Nc2nc(-c3ccc([N+](=O)[O-])cc3)c(-c3ccc(OC)cc3)s2)cc1	0	0	-52
CCn1c(CNC(=O)c2cccc(C)c2)nnc1SCC(=O)NC1CCCC1	0	0	0
Cc1cc(C)n(CC(=O)c2cccc([N+](=O)[O-])c2)n1	0	0	-57.5
C=CCc1ccccc1OCC(O)CNC(C)C (stereo not given)	0	-	-60.1
Cc1cc(C)c(NC(=O)CS(=O)CC(=O)NC2CCCc3ccccc32)c(C)c1 (stereo not given)	0	0	0
O=C(COC(=O)C1CCN(S(=O)(=O)c2ccccc2C(F)(F)F)CC1)NCc1ccc(F)cc1	256.7	0	0
CCCCC[C@H]1CN(Cc2ccc(OC)cc2)C(=O)[C@@H]1CC(=O)NCc1ccccc1	0	0	0
Cc1cccc(Nc2nnc(SCC(=O)NC(=O)Nc3ccc4c(c3)OCCO4)s2)c1	0	0	0
CNC(=O)C1CCC(Cn2c(=O)c3sccc3n(Cc3cc(C)ccc3C)c2=O)CC1 (stereo not given)	0	-	-
CN(C)S(=O)(=O)N1C(=O)c2ccccc2C1=O	0	0	0
Nc1cc(N)c(OCC(F)(F)F)cc1OCC(F)(F)F	0	0	-56.4
O=C(N/N=C/c1cc([N+](=O)[O-])ccc1O)NC12CC3CC(CC(C3)C1)C2	0	0	0
Cc1cc(OCC(O)CN2CCN(c3cccc(Cl)c3)CC2)ccc1Cl (stereo not given)	0	-	-
O=C(CCc1ccccc1)NCC(=O)N/N=C/c1ccc2c(c1)OCO2	0	0	0
COc1ccc(Cl)cc1C(=O)Nc1ccccc1N1CCN(C(=O)C(C)C)CC1	0	0	0
CC(=O)N1c2ccccc2NC2=C(C(=O)CCC2)C1c1ccc(F)cc1 (stereo not given)	0	0	0
CCOc1ccccc1C(=O)NC1CC2CCCC(C1)N2Cc1ccc(C)cc1 (stereo not given)	0	0	-80
Nc1ccc(S(=O)(=O)c2ccccc2)nc1	0	0	0
O=C(NCc1ccccc1CN1CCCC1)c1cccc(S(=O)(=O)N2CCCC2)c1	0	0	0
CCc1cccc(NS(=O)(=O)c2csc(C(N)=O)c2)c1	33	0	0
COc1ccc(NC(=O)CCn2nc(-c3ccc(Cl)cc3)c3ccccc3c2=O)cc1	0	-	-
SMILES	D3 ag	a7 integrin act	DRD3 antagonist
C=CCn1c(SCc2ccccc2C#N)nnc1-c1cc(Br)ccc1O	0	0[7.66 µM]	0
CCN(CC)C(=O)c1ccc2nc(-c3ccccc3)c(-c3ccccc3)nc2c1	0	0	0
CCN(CC)CCOC(=O)c1ccc(NC(=O)Cn2ncc3c2-c2cc(C)ccc2OC3)cc1	0	-	-
CC(C)OCc1cc(CN2CCN(c3cccc(C(F)(F)F)c3)CC2)c(O)c2ncccc12	0	-	-
COc1cc(/C=C2\SC(=S)N(NC(=O)c3ccncc3)C2=O)ccc1O	0	?	0
CCOc1ccc(C(C)NC(=O)C2CCN(S(=O)(=O)c3ccc(OC)cc3)CC2)cc1OCC (stereo not given)	0	0	0
FC(F)(F)Oc1ccccc1C(c1nnnn1-c1ccc2c(c1)OCCO2)N1CCN(C/C=C/c2ccccc2)CC1 (stereo not given)	0	-	-57.2
N#Cc1cc2c(nc1SCc1ccc(Cl)cc1)CCCC2	0	0	-64
CSc1ccc(CN2CCC(C)(Oc3cnc(Cl)c4ccccc34)C2)cc1 (stereo not given)	0	-	0
Cc1ccccc1-n1nnnc1SCC(=O)Nc1ccc(N2CCN(C)CC2)cc1	0	0	0
CCn1c(=O)n(CC)c2cc(S(=O)(=O)N3CCCCC3)c(C)cc21	31.4	0	0
CN(C)NC(=S)Nc1cccc(C(F)(F)F)c1	0	0	0
COc1ccc(Cc2nnc(NC(=O)Cn3cnc4c3c(=O)n(C)c(=O)n4C)s2)cc1	0	0	0
CCN1CCN(CCCNC(=O)c2ccc(NC(=O)C3=CSCCO3)cc2)CC1	0	0	0
CCOC(=O)c1nnc(-c2ccc(C)cc2)nc1Sc1ccccc1Cl	0	0	-84.8
S=C(NCCC1=CCCCC1)NCc1ccco1	0	0	0
O=C(CSc1nc2ccccc2o1)N1c2ccccc2Sc2ccc(C(F)(F)F)cc21	0	0	0
CCOC(=O)c1ccc(-n2c(=S)sc3c(=O)[nH]c(C)nc32)cc1	51	0	0
CCCN1C2CCCC1CC(NC(=S)NCCCOCC)C2 (stereo not given)	0	0	0
CN(C)CC1CCCCC1OC(=O)c1ccc(Cl)cc1Cl (stereo not given)	0	0	0
Cc1nn(-c2ccccc2)c(Cl)c1C(=O)N1CCN(c2ncnc3c2cnn3-c2ccccc2)CC1	41	0	0
CC(=O)Nc1c(F)c(F)c(F)c(F)c1F	0	0	?
Cc1ccc(CN2C3CCCC2CC(NC(=O)c2ccc(C)cc2)C3)cc1 (stereo not given)	0	0	-109
CCOC(=O)CCP(=O)(O)C(C)(O)c1ccccc1 (stereo not given)	0	0	0
C/C(=N\NC(=S)Nc1cccc(C)c1)c1ccccc1	0	0	-52
SMILES	D3 ag	a7 integrin act	DRD3 antagonist
Cc1cccc(NC(=O)Nc2ccc(S(N)(=O)=O)cc2)c1	0	0	0
O=C(CSc1ccc2nnc(-c3ccncc3)n2n1)Nc1ccc2c(c1)OCCO2	0	0	-59
CN(C(=O)CCc1nnc(Cc2ccc(-c3ccccc3)cc2)o1)C1CCOCC1	0	0	0
Cc1ncoc1C(=O)NC1CCCc2c1cnn2-c1ccc(C(C)(C)C)cc1 (stereo not given)	30.2	0	0
CCCCNc1nc2ccccc2n1CC(=O)N1CCc2ccccc2C1	0	0	-76
C=CS(=O)(=O)N(Cc1ccccc1)[C@H](CO)CC(C)C	0	0	0
Cc1cccc(C)c1OCC(=O)N(Cc1ccc(Cl)cc1)C1CCS(=O)(=O)C1 (stereo not given)	0	0	0
COc1ccccc1CNCC(O)(c1ccc(F)cc1)c1ccc(F)cc1	0	0	0
Cc1ccc(CN2CCN(Cc3cnn(-c4ccc(F)cc4)c3)CC2CCO)o1 (stereo not given)	0	0	?
COc1ccc(/C=N/c2oc(-c3ccccc3)cc2C#N)cc1OC	0	0	-52
CCOC(=O)N1CCc2c(sc(NC(=O)CN3CCOCC3)c2C#N)C1	0	0	0
CN1OC[C@@H]2CN(Cc3ccccc3)[C@H](c3ccc(-n4ccnc4)cc3)C[C@@H]21	0	-	0
Cc1cccc(N(C)C(=S)Oc2ccc3c(c2)CCC3)c1	0	-	-
COc1ccccc1C(CNC(=O)c1cccc(NS(=O)(=O)c2ccc(C)c(F)c2)c1)N(C)C (stereo not given)	0	0	0
COc1ccc(-c2ccc(CN3C(CC(C)C)C(=O)N(Cc4cn(Cc5ccco5)nn4)CCS3(=O)=O)cc2)cc1OC (stereo not given)	0	0	0
CCN1CCSc2ccc(C(=O)NCc3ccc(OC(C)C)cc3)cc21	0	0	-77
COCCNC(=O)c1onc(CSc2cccc(Cl)c2)c1C(=O)O	0	0	0
COc1ccc(C(NC(=O)C2CCN(CCOc3ccc(Cl)cc3Cl)CC2)c2cccs2)cc1 (stereo not given)	61	-	0
OC(COc1ccc(Cl)cc1)CN1CCC(Cc2ccccc2)CC1 (stereo not given)	0	0	-75.8
C=CCn1c(-c2ccccc2)cc(SC)c(C#N)c1=O	0	0	0
